Compound activity as filed in PubChem BioAssay.
The list is not random: actives were taken first. Their share in the collection is about 21%.
Shiga toxin inh: Shiga toxin inhibition; Vero cells, Shiga toxin protein synthesis inhibition reporter; inhibition, % at 38.7 µM; hit rate 9.2% among 290,000; in the data active means inhibition mostly above about 28%, no sharp cut-off; inactive means mostly below about 43%
CHX counter: affects cycloheximide protein synthesis inhibition readout, counter-screen; cell reporter, cycloheximide protein synthesis inhibition counterscreen; max response, %; hit rate 12% among 300,000; AID 2314; in the data active means max response mostly above about 13%, no sharp cut-off; inactive means mostly below about 14%; further: read at 38.3 µM for the half of the compounds with a filed dose
Pf growth 96h: P. falciparum growth inhibition at 96 hours | Potency, µM (series often up to 28.7 µM), most hits filed as inhibitors | AID 504834 | hit rate 6.9% among 320,000 | P. falciparum luciferase reporter growth, 96 h
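Erythrocytes infected with luciferase-expressing P. falciparum were dispensed at 2% hematocrit and 0.05% parasitemia (final), then incubated with compounds 96 hours at 37 C in 5% CO2. Luminescence after detection reagent addition reported growth.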
Pf growth 48h: P. falciparum growth inhibition at 48 hours (one generation); Potency, µM (doses to about 28.7 µM), most hits filed as inhibitors; P. falciparum luciferase growth in erythrocytes, 48 h; hit rate 5.9% among 310,000; AID 504832
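Compounds are pin-transferred into medium, infected erythrocytes (2% hematocrit, 0.1% parasitemia final) are added, and plates sit one parasite generation at 37 C in 5% CO2. Detection reagent is then added and luminescence measured.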
NS1 function inh: influenza NS1 inhibition; Potency, µM (series often up to 46.1 µM); hit rate 0.4% among 270,000; AID 2326; calls by dose curve; further: actives are rising curves; nearly all actives have a fitted effect of over 50% in size
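Growth recovery, yeast-based: influenza A NS1 expressed in S. cerevisiae causes slow growth, and suppressors are detected by OD600. The parent strain without NS1 is used as positive control.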
FBPA Giardia inh: inhibitors of Giardia lamblia fructose-1,6-bisphosphate aldolase; Potency, µM (titrated, usually from 59.6 µM), actives largely listed as inhibitors; purified Giardia FBPA; AID 2451; hit rate 0.71% among 290,000; A8B2U2; further: nearly all actives have a fitted effect of over 55% in size
Target sequence (A8B2U2 whole entry, looked up): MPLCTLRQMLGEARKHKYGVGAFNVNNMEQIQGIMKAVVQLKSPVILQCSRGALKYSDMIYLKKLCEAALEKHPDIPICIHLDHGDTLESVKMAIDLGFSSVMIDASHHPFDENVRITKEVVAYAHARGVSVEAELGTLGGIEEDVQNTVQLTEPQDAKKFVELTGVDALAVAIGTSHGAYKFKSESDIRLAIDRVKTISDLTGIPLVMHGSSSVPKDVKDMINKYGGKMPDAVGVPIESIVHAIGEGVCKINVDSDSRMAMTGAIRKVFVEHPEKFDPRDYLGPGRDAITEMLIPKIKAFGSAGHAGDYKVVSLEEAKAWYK
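Giardia FBPA (40 nM reagent) was preincubated 10 min at RT with compound (up to 57.5 uM final), then substrate plus GAPDH/TPI/NAD/arsenate coupling system with diaphorase/resazurin was added; resorufin fluorescence (525/598 nm) was read after 20 min.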
Of the large screens only hits and unclear results are named; the others gave an inactive call. Unless noted, the call rests on the fitted dose curve; in most records, active means well fitted curve in the direction sought with a large enough effect; inconclusive means small, poorly fitted or top-dose-only effect, or another doubt; inactive means no such curve, though single readings can be large; an effect the other way counts as inactive or inconclusive.

Cc1cccnc1NC(=O)/C=C/c1ccc2c(c1)OCO2	Shiga toxin inh 85.0, CHX counter 50.4, Pf growth 96h 10.4µM
CC(=O)Nc1ccccc1NC(=O)C/C(C)=N/NC(=O)c1cccnc1	Shiga toxin inh 48, Pf growth 96h inconclusive
S=C(NNc1ccnc2cc(Cl)ccc12)Nc1ccccc1Cl	CHX counter 23, Pf growth 48h inconclusive, NS1 function inh inconclusive
CCC1(c2ccc(Cl)cc2)NC(=S)N(c2ccc(C)cc2)N1 (stereo not given)	Shiga toxin inh 90, CHX counter 68
Cn1c(SCC(=O)c2ccccc2)nnc1C1COc2ccccc2O1 (stereo not given)	CHX counter 42.1
CC1Cc2ccccc2N1C(=O)CSc1nnnn1C(C)C (stereo not given)	Pf growth 96h inconclusive
C/C(CC(=O)Nc1cc(C)ccn1)=N\NC(=O)c1ccc(C)cc1	Shiga toxin inh 53, CHX counter 29
CCCCCc1cc(=O)oc2c(C(CCN3CCCC(C)C3)c3ccc(OC)cc3)c(OC)cc(OC)c12 (stereo not given)	Pf growth 96h 3.3µM, Pf growth 48h inconclusive
C/C(=N\NC(=O)C(N)=O)c1ccc(Br)cc1	Pf growth 96h inconclusive
COc1ccc(C(=O)NCc2ccncc2)cc1OC	none
NC(=O)c1sc2nc3c(cc2c1N)CCCCCC3	Shiga toxin inh 52, CHX counter 31
COc1cccc(C(=O)NCC2(c3ccc(OC)c(OC)c3)CCCC2)c1	none
CC(NC(=O)c1ccco1)C(=O)NC(C)c1cc(F)c(Cl)cc1Cl (stereo not given)	none
COCCNC(=O)c1cccc(OC2CCN(Cc3ccc(C(C)C)cc3)CC2)c1	none (no result: Shiga toxin inh)
CCN1CCN(c2nc(-c3ccncc3)nc3ccccc23)CC1	Pf growth 96h 7.38µM, Pf growth 48h 9.28µM
COCCNC(=O)c1ccc(CSc2nc3ccccc3s2)cc1	Shiga toxin inh 73, CHX counter 43
NC(=O)C1CCN(C(=O)NC(=O)c2ccccc2)CC1	none
Cc1cc(N2CCCCC2)nc(SCC(=O)c2ccccc2)n1	Shiga toxin inh 73, CHX counter 34
CN1CCc2c(sc(NC(=O)Cc3ccccc3)c2C(N)=O)C1	FBPA Giardia inh inconclusive
Fc1ccc(Nc2ccnc(Nc3ccc(F)cc3)n2)cc1	Shiga toxin inh active, CHX counter 72, Pf growth 96h inconclusive, Pf growth 48h 2.3µM
CN1CCC(NC(=O)NC2CCCCC2)CC1	Pf growth 96h inconclusive
COc1ccc(N2CC(C(=O)N[C@H](C(=O)NC(C)c3ccccc3)C(C)C)CC2=O)cc1 (stereo not given in full)	none (no result: FBPA Giardia inh)
COc1cccc(CNc2ccc(S(N)(=O)=O)cc2)c1OC	Pf growth 48h inconclusive (no result: Pf growth 96h)
COc1ccc(CNc2ncnc3ccc(-c4cccc(C#N)c4)cc23)c(OC)c1	none (no result: Shiga toxin inh, CHX counter, Pf growth 96h, Pf growth 48h, NS1 function inh)
CCSC1(SCC)N=C(N)C2(C#N)C(c3ccccc3)NC3=C(CCC3)C12C#N (stereo not given)	none (no result: Pf growth 96h)
c1cncc(C(c2nnnn2C2CCCCC2)N2CCN3CCCC3C2)c1 (stereo not given)	none
C/C(=N\Nc1nc(N2CCCCC2)nc(N2CCOCC2)n1)c1ccccc1O	Pf growth 48h 11.7µM
C/C=C/C1=CC(=O)C[C@H](c2ccc3c(c2)OCO3)C1	Pf growth 96h inconclusive (no result: Shiga toxin inh, CHX counter, NS1 function inh, FBPA Giardia inh)
CC(C)(C)c1ccc(/C=N/OCC(=O)NCc2ccc(F)cc2)cc1	Pf growth 96h inconclusive, Pf growth 48h inconclusive
O=c1c2ccccc2cnn1-c1nc2ccccc2s1	none (no result: Shiga toxin inh, CHX counter, Pf growth 96h, Pf growth 48h, FBPA Giardia inh)
COc1ccccc1NC(=O)c1nn(-c2cccc(C(F)(F)F)c2)ccc1=O	Pf growth 96h inconclusive (no result: FBPA Giardia inh)
Cc1cc(C)nc(SCc2cn3cc(Cl)ccc3n2)n1	none
COC(=O)C(Cc1ccccc1)NS(=O)(=O)c1cc(Br)ccc1Br (stereo not given)	none (no result: Pf growth 96h, Pf growth 48h, NS1 function inh)
N/C(=N\OC(=O)C1CCCCC1)c1cccc([N+](=O)[O-])c1	Shiga toxin inh 106, CHX counter 66
Cn1c(SCC(=O)N2CCCCC2)nnc1-c1ccc(S(=O)(=O)N2CCOCC2)cc1	Pf growth 96h 13µM
CC1(C)CC(=O)C/C(=N/NC(=O)COc2ccc3ccccc3c2Br)C1	Pf growth 96h inconclusive, Pf growth 48h inconclusive (no result: FBPA Giardia inh)
COc1ccc([C@]23Cc4ccccc4C(O2)C2=C(CC(C)(C)CC2=O)O3)cc1	Pf growth 96h 0.6µM, Pf growth 48h inconclusive
COc1ccc(N2CCN(CC(=O)c3c[nH]c4ccccc34)CC2)cc1	none
CC(=O)Nc1cccc(OCc2ccc(S(=O)(=O)Cc3ccccc3)cc2)c1	Shiga toxin inh 64.4, CHX counter 40.0, Pf growth 96h inconclusive
CCOC(=O)N1CCN(C(=O)c2cc(-c3ccc(OCC)cc3)nc3ccccc23)CC1	Shiga toxin inh 66, CHX counter 37, Pf growth 96h 3.7µM
CCCCCCn1c(N2CCN(c3ccccc3)CC2)nc2c1c(=O)[nH]c(=O)n2C	Pf growth 96h 14.7µM, Pf growth 48h 8.28µM
O=C(Nc1ccc2nsnc2c1)c1cccs1	CHX counter 30.2
COc1ccc(C2/C=C\CN(CC3CCCCC3)C(Cc3ccccc3)C(=O)N2Cc2ccc(F)cc2)cc1 (stereo not given)	none (no result: Pf growth 96h, Pf growth 48h, NS1 function inh)
CCCc1cc(F)c(S(=O)(=O)N2CCN(S(=O)(=O)c3ccc4c(c3)OCCO4)CC2)cc1F	none (no result: Pf growth 96h, Pf growth 48h, NS1 function inh, FBPA Giardia inh)
O=C(CCOc1ccccc1F)N1CCN(c2ccccc2O)CC1	Shiga toxin inh 70.0, CHX counter 30.7 (no result: NS1 function inh)
Cc1ccc(-c2nnc(SCC(=O)N3CCCC3)o2)cc1C	Shiga toxin inh 71.6, CHX counter 36.2
O=C(O)c1cccc(Nc2nc(-c3cc4ccccc4oc3=O)cs2)c1	Shiga toxin inh 74, CHX counter 41
O=[N+]([O-])c1ccc(N2CCCCC2)s1	CHX counter 18, FBPA Giardia inh inconclusive (no result: NS1 function inh)
COc1cccc(-c2nnn(CC(=O)N3CCC(C)CC3)n2)c1	Pf growth 96h inconclusive
c1ccc(-c2ccc(-n3ccnc3)cc2)cc1	CHX counter 8.0, Pf growth 96h inconclusive, Pf growth 48h inconclusive
CC1(C)CC(=O)C2=C(C1)N(CCN1CCOCC1)C1=C(C(=O)CC(C)(C)C1)C2c1cccc(F)c1	Pf growth 48h 12µM
O=C1C(Cl)=C(NS(=O)(=O)c2ccc([N+](=O)[O-])cc2)C(=O)c2ccccc21	Pf growth 96h 5.2µM, Pf growth 48h inconclusive
CCCC(=O)N(Cc1cc2cccc(C)c2[nH]c1=O)c1ccccc1OC	Pf growth 48h 11.7µM
O=C(NCCc1ccccc1)c1ccc(Cl)c(S(=O)(=O)N2CCOCC2)c1	CHX counter 24, Pf growth 96h 10µM, Pf growth 48h inconclusive
COCCCNC(=O)COc1ccc2oc3c(c2c1)CCCC3	none
CCOC(=O)C1=C(C)N(c2ccccc2)C(=O)C1CC(=O)O (stereo not given)	Pf growth 96h 12µM
